ULK1 inh: human ULK1 kinase inhibition, primary screen; 30,000 tested, 1.9% active; inhibition, % at 5.96 µM; AlphaScreen Atg13 phosphorylation by ULK1, luminescence; in the data active = inhibition above about 43%;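 also: 0% = median of compound wells and 100% = no enzyme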
ASK1 primary: human ASK1 kinase inhibition, primary screen; Q99683; AlphaScreen MKK6 phosphorylation by ASK1, luminescence; inhibition, % at 7.44 µM; 22,000 tested, 0.99% active; AID 1159602; in the data active = inhibition above about 35%;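 also: 0% = median of compound wells and 100% = no enzyme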
Target sequence (Q99683 whole entry, looked up): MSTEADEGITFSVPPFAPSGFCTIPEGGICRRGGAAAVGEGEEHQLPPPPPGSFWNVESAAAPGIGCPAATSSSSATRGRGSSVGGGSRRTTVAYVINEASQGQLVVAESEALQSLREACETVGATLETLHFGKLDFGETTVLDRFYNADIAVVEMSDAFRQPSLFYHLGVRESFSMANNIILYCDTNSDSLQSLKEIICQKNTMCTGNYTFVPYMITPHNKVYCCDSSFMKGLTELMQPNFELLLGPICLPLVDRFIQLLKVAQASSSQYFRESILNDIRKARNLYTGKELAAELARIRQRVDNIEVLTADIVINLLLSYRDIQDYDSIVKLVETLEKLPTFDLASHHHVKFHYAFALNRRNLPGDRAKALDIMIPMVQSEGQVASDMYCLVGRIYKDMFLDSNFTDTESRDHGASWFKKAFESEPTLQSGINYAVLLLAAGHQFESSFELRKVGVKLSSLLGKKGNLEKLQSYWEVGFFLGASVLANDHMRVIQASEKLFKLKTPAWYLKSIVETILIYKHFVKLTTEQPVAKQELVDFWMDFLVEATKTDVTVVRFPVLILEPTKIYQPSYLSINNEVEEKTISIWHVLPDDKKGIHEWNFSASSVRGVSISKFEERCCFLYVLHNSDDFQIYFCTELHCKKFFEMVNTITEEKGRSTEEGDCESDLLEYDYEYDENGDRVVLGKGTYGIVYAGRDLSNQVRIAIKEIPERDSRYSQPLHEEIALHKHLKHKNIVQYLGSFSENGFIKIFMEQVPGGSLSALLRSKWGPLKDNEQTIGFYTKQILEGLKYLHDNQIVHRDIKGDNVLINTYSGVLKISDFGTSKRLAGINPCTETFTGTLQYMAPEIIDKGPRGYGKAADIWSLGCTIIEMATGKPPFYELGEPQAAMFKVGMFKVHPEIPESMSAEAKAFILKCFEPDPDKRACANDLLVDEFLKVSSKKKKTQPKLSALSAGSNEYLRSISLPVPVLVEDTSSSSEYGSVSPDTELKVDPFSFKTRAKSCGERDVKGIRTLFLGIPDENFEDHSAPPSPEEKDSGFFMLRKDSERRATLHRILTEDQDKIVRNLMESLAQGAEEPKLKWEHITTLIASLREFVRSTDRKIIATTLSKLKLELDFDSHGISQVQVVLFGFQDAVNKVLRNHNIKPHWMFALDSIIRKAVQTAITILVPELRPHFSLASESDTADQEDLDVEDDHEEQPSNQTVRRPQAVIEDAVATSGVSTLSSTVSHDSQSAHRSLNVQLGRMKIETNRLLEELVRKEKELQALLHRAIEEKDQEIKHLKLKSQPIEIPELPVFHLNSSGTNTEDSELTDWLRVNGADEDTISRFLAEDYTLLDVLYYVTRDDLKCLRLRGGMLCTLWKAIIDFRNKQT
* hit, by the source's call; x = no result given. Most compounds without a hit are left out; they make up all but 2.5% or so of the library.

SMILES	ULK1 inh	ASK1 primary
COc1ccc2c(c1)CC(C(=O)Nc1ccc(-c3cn[nH]c3)cc1Oc1cccc(N(C)C)c1)CO2 (centres undefined)	9	33
CC(=O)Nc1ccc(Nc2nc(-c3c(C)noc3C)nc3nc[nH]c23)cc1	15	-1
O=c1ccc(-c2ccc3cnc(Nc4ccc(-n5cnc(N6CCOCC6)n5)cc4)nc3c2)c[nH]1	34	-13
CCNC(=O)Cn1c(CO)cnc1SCc1ccc(Cl)cc1Cl	7	x
COc1ccc(-c2nc(N)c3ncn(Cc4ccc(C(F)(F)F)cc4)c3n2)cn1	-31	-9
COc1ccc(-c2nc(Nc3ccc(Oc4ccccc4)cc3)c3cc(OC)c(OC)cc3n2)cc1	-52	-5
Cc1cnc(Nc2ccc(N3CCOCC3)cc2)nc1NCc1cccnc1	25	17
CNC(=O)c1ccccc1Nc1cc(Nc2ccc3c(c2)CC(=O)N3)ncc1C(F)(F)F	73*	0
CCCCCCn1c(SCC(O)CCl)nc2c1c(=O)[nH]c(=O)n2C (centres undefined)	5	x
c1cc(Nc2cc(C3CC3)[nH]n2)cc(Nc2ccc(N3CCOCC3)cc2)n1	47*	10
CCn1cc(-c2ccc3cnc(Nc4ccc(-n5cnc(N6CCOCC6)n5)cc4)nc3c2Cl)cn1	78*	3
N[C@H](Cc1ccc(Br)cc1)C(=O)N1CC[C@@H](C(=O)Nc2ccc3[nH]ncc3c2)C1	2	0
COc1cc(N2CCOCC2)ccc1Nc1cc(Nc2ccccc2S(=O)(=O)NC(C)C)c(C(F)(F)F)cn1	29	10
COc1cc(Nc2nc(Nc3cccc(N(C)C)c3)ncc2C)cc(OC)c1OC	63*	21
N#Cc1cc(-c2ccnc(Nc3ccc(-n4cnc(N5CCC(O)CC5)n4)cc3)n2)ccc1N1CCC(O)CC1	72*	-9
O=C(O)c1cc(O)c2c(c1)[C@@H]([C@H]1c3cc(C(=O)O)cc(O)c3C(=O)c3c(O[C@H]4O[C@H](CO)[C@@H](O)[C@H](O)[C@H]4O)cccc31)c1cccc(O[C@H]3O[C@H](CO)[C@@H](O)[C@H](O)[C@H]3O)c1C2=O	67*	x
CC(C)n1cnc2c(Nc3ccc(N4CCOCC4)cc3)nc(-c3ccc(N4CCOCC4)nc3)nc21	26	22
CC(=O)c1cccc(-c2nc(NCc3ccccc3)c3[nH]cnc3n2)c1	-2	-1
CS(=O)(=O)Cc1ccc(-c2ccnc(Nc3ccc(S(N)(=O)=O)cc3)n2)cc1	50*	-14
Cc1ncn(-c2ccc(Nc3nccc(-c4ccc(S(C)(=O)=O)cc4)n3)cc2)n1	2	-12
CN1CCN(c2ccc(-c3cc(C(=O)NCCN4CCOCC4)ccn3)cc2)CC1	26	16
COC1=C(N)C(=O)c2nc(-c3nc(C(=O)O)c(C)c(-c4ccc(OC)c(OC)c4O)c3N)ccc2C1=O	84*	x
Cc1cc(NC2CC2)nc(-c2ccc(C(=O)NC3CC3)cc2)n1	13	-6
COc1cc(Nc2ccnc(N3CCc4ccccc4C3)n2)cc(OC)c1OC	3	-1
NS(=O)(=O)c1ccc(Nc2nccc(-c3ccc(NS(=O)(=O)Cc4ccccc4)cc3)n2)cc1	33	-14
SMILES	ULK1 inh	ASK1 primary
Cn1cc(-c2ccc3cnc(Nc4ccc(N5CCOCC5)cc4)nc3c2)cn1	84*	19
Cc1cnc(Nc2ccc(-n3cnc(N4CCOCC4)n3)cc2)cc1Nc1ccccc1C(N)=O	27	-31
Fc1cc(-c2ccnc(Nc3ccc(-n4ccnn4)cc3)n2)cc(N2CCOCC2)c1	-17	7
COc1ccc(N/C=C(\C#N)c2ccc(Cl)cc2)c(OC)c1	-4	x
Cc1ccc(S(=O)(=O)n2ccn(CC(=O)Nc3ccc(Cl)cc3)c2=O)cc1	-7	x
CNS(=O)(=O)c1ccccc1Nc1cc(Nc2ccc(N3CCOCC3)cc2OC)ncc1C(F)(F)F	91*	8
O=C1OCCN1c1ccc(Nc2nccc(-c3cncc(N4CCOCC4)c3)n2)cc1	4	6
COc1cc(Nc2nc(NCc3cccnc3)nc3c2ncn3Cc2ccc(C(F)(F)F)cc2)cc(OC)c1OC	-22	9
COc1nc(N/N=C/c2cccc3ccccc23)nc(N2CCOCC2)n1	-8	x
CC(=O)c1ccc(Nc2nccc(-c3ccc(NS(C)(=O)=O)cc3)n2)cc1	55*	-22
COc1ccc(Nc2nc(Nc3ccc(OCCN4CCCCC4)cc3)c3ncn(C(C)C)c3n2)cc1	57*	33
CC(C)n1cnc2c(Nc3ccc(N4CCOCC4)cc3)nc(Nc3ccccc3)nc21	56*	15
COc1ccc(CCNC(=O)c2csc(Nc3ncccn3)n2)cc1	-1	17
Cc1cc(NCc2ccccc2)nc(Nc2cccc(N(C)C)c2)n1	9	23
COc1ccc(CCNc2nc(Nc3ccc(N4CCOCC4)cc3)nc3c2ncn3C(C)C)cc1	-4	25
CS(=O)(=O)Nc1ccc(-c2ccnc(Nc3ccc(N4CCOC4=O)cc3)n2)cc1	70*	-3
c1cc(Cn2cccn2)cc(Nc2nccc(-c3cncc(N4CCOCC4)c3)n2)c1	80*	21
CCOC(=O)c1ccccc1O	54*	x
OC1CCC(Nc2nccc(NCc3cccc(C(F)(F)F)c3)n2)CC1 (centres undefined)	-9	-13
COc1ccc(CNc2nc(Nc3ccc(OC)cc3)nc3c2ncn3C(C)C)cc1	-26	9
COc1cc(N2CCOCC2)ccc1Nc1cc(Nc2ccccn2)c(C(F)(F)F)cn1	39	25
CS(=O)(=O)c1ccc(-c2ccnc(Nc3ccc(C(N)C(F)(F)F)cc3)n2)cc1 (centres undefined)	20	-21
FC(F)(F)c1cccc(-c2cc(Nc3ncccn3)nc(-c3ccncc3)n2)c1	-6	x
Cc1ncn(-c2ccc(Nc3ncc(Cl)c(Nc4ccccc4-c4ncn(C)n4)n3)cc2)n1	2	10
CC(C)(C)OC(=O)N1CCC(Nc2ccnc(Cl)n2)CC1	2	8
SMILES	ULK1 inh	ASK1 primary
FC(F)(F)c1ccc(Cn2cnc3c(NC4CC4)nc(N4CCN(Cc5ccc6c(c5)OCO6)CC4)nc32)cc1	-34	14
CC(C)n1c(N2CCc3ccccc3C2)nc2c(NC3CCN(Cc4ccccc4)CC3)ncnc21	-3	11
COc1cc(Nc2nc(Nc3ccccn3)ncc2C)cc(OC)c1OC	51*	-9
Cc1nc(C)n(-c2ccc(Nc3nccc(-c4cc(F)cc(-c5cnn(C)c5)c4)n3)cc2)n1	-6	31
Cn1ccc2cc(-c3cncc(C(=O)NCCN4CCOCC4)c3)ccc21	-19	-6
Cc1ccc(-c2cccc3cnc(Nc4ccc(C(=O)N5CCN(C)CC5)cc4)nc23)cn1	58*	-11
CCCNc1ncnc2c1nc(Nc1ccccn1)n2C(C)C	4	-12
NC(=O)c1ccccc1Nc1cc(NC(=O)Cc2ccc(F)cc2)ncc1C(F)(F)F	31	10
COc1cc(Nc2cc(Nc3ccncn3)ncn2)cc(OC)c1OC	43*	1
Cc1ncn(-c2ccc(Nc3ncc4cccc(-c5ccncc5)c4n3)cc2)n1	-33	6
CN(C)CCN(C)c1nc(C2COc3ccccc3O2)nc2ccc(-c3cn[nH]c3)cc12 (centres undefined)	12	28
c1cc(Nc2cc(Nc3ccc(N4CCOCC4)cc3)ncn2)ccn1	82*	2
O=C(Cc1ccc(F)cc1)Nc1cc(Nc2ccccc2CO)c(C(F)(F)F)cn1	18	13
O=C(Nc1ccc(-c2cn[nH]c2)cc1C(F)(F)F)C1COc2ccccc2O1 (centres undefined)	-3	9
Cn1cc(-c2ccc3cnc(Nc4ccc(-n5cnc(N6CCOCC6)n5)cc4)nc3c2C(F)(F)F)cn1	33	-74
CN(C)c1cccc(Nc2ccc(-n3cc(CC(=O)Nc4ccccc4)c4ccccc43)nn2)c1	15	22

Compound activity from PubChem.
